Reference: PubChem BioAssay (NCI)
This is part of a sample that, as a whole, favours compounds with a hit. Of some 83,000 tested, about 20% had one in any assay.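 Method: cells in 96-well plates; compound added at one concentration; 48 h incubation; percent growth measured; values under 10 scored active.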 The source made the active and inactive calls.

These compounds were tested on HL-60(TB) leukemia (assay: NCI-60 one-dose screen, 48 h (100 = growth as untreated, 0 = no growth, -100 = all killed)). Settings: 10 µM unless noted.

Row | SMILES | growth
1 | c1ccc(-c2nc(N3CCOCC3)c3c4c(sc3n2)CCCCC4)nc1 | 79.2% (inactive)
2 | FC(F)(F)c1cn(CC2CNC2)c2ncnc(Cl)c12 | 73.5% (inactive)
3 | CC(C)OP(=O)(O)c1ncc(-c2ccc(C(F)(F)F)cc2)c(NC2CCCCCC2)n1 | 44.4% (inactive)
4 | CN(C)CCOc1nc2ccccc2c2c1-c1ccc(Cl)cc1C2=O | -27.2% (active)
5 | Oc1ccc(Nc2ccccc2)cc1 | 66.5% (inactive)
6 | CN(C)N1C(=O)c2c(Cl)c(Cl)c(Cl)c(Cl)c2C1=O | 95.8% (inactive)
7 | Nc1nc(N)c(-c2ccc(Cl)c(Cl)c2)c(CBr)n1 | 59.5% (inactive)
8 | CCCCCCCC1(C)NC(=O)NC1=O (stereo unspecified) | 100% (inactive)
9 | Nc1ccc(-c2cc3c(NCc4ccccc4)ncnc3s2)cc1 | 85.5% (inactive)
10 | CCOC(=O)c1cc(C)n(-c2ccc(C(=O)O)cc2)c1C | 86.2% (inactive)
11 | CCNCCCCNCCCCNCCCCNCCCCNCC | 127% (inactive)
12 | CC(c1cc(Cl)ccc1O)c1cc(Cl)ccc1O | 34.1% (inactive)
13 | CS(=O)(=O)N(c1cc(-c2ccc3ncnc(Nc4ccc(F)c(Cl)c4)c3c2)cnc1Cl)S(C)(=O)=O | 20.4% (inactive)
14 | CCCCCCN(CCCCCC)CCCNc1nccc2ccccc12 | -1.22% (active)
15 | O=C1c2ccccc2-c2nnc(-c3ccc(Br)cc3)cc21 | 0.71% (active)
16 | C#Cc1cccc(Nc2ncnc3cc(NC(=O)CCl)ccc23)c1 | -41.3% (active)
17 | Cc1ccc(S(=O)(=O)N(CCC(=O)O)c2ccccc2)cc1 | 92.1% (inactive)
18 | CCn1cc(CNc2ccc(C(=O)Nc3ccc4ccccc4c3)cc2)c(C)n1 | 79.8% (inactive)
19 | C=C(C)[C@@H]1CC[C@]2(CN)CC[C@]3(C)[C@H](CC[C@@H]4[C@@]5(C)CCC(=O)NC(C)(C)[C@@H]5CC[C@]43C)[C@@H]12 | -50.5% (active)
20 | Nc1c(C(=O)Nc2ccccc2F)sc2nc3c(cc12)CCCC3 | 15.5% (inactive)
21 | O=c1onc(-c2ccccc2)c2ccccc12 | 86.8% (inactive)
22 | O=C(C(=O)c1cc(Br)ccc1O)c1cc(Br)ccc1O | 27.4% (inactive)
23 | Cc1cc(C)cc(Nc2nccc(-c3c(-c4ccc(F)cc4)ncn3C3CCNCC3)n2)c1 | -58.9% (active)
24 | CC(=O)C1CCC2C3CC(C)=C4CC(O)CCC4(C)C3CCC12C (stereo unspecified) | 98.7% (inactive)
25 | Cn1c(=O)c2nc(SCc3ccccc3)n(C)c2n(C)c1=O | 92.3% (inactive)
26 | COC(=O)C1(C)COP(=O)(NC23CC4CC(CC(C4)C2)C3)OC1 (stereo unspecified) | 119% (inactive)
